Results on 33 compounds are retold here after ChEMBL document CHEMBL1157539, “Thousands of chemical starting points for antimalarial lead identification” (Nature, 2010).

What all share (format): functional
The subject of test [1] is Plasmodium falciparum. Kind of test: GSK_TCMDC: Inhibition of Plasmodium falciparum 3D7 in whole red blood cells, using parasite LDH activity as an index of growth. Test compounds present at 2uM.
The subject of test [2] is Plasmodium falciparum. Kind of test: GSK_TCMDC: Inhibition of Plasmodium falciparum Dd2 in whole red blood cells, using parasite LDH activity as an index of growth. Test compounds present at 2uM.
Test [3] has as its system HepG2. The experiment in a line: GSK_TCMDC: Percent inhibition of human HepG2 cell line. Test compounds present at 10uM.

SMILES strings stand for the structures.

As usually defined, the Inhibition is the percentage by which the read-out fell short of the control. High values mean strong suppression, low ones little suppression. With `O=C(NC1CCN(c2ccnc3cc(Cl)ccc23)C1)c1cccc(F)c1.O=C(O)C(F)(F)F` (centres undefined), the Inhibition in test [1] turned out to be 95%; in test [2] it was 98%; in test [3], 30%.

Consider `CN(C)c1cc(NN=Cc2cc(Cl)ccc2O)nc(N(C)C)n1`, for which the results for the Inhibition in test [1], in test [2] and in test [3] were 98%, 98% and 3%, respectively.

As to `CN(CCc1ccccc1)c1ncc(-c2ccccc2CNCc2ccccc2O)cn1`, the values for the Inhibition in test [1], in test [2] and in test [3] were 99%, 94% and 10%, respectively.

In the case of `COc1cccc(CN2CCCC(COC(c3ccc(F)cc3)c3ccc(F)cc3)C2)c1O` (centres undefined), the Inhibition in test [1] is listed as 98%; in test [2], 100%; in test [3] it was 24%.

Take `Br.N=c1sc2ccccc2n1CC(O)c1ccc(Cl)c(Cl)c1` (centres undefined): the Inhibition in test [1] amounted to 99%; in test [2], 74%; in test [3], 4%.

Consider `CC(C)c1ccc(N(CC(=O)N/N=C/c2ccc(C(F)(F)F)cc2)S(=O)(=O)c2ccc(C(F)(F)F)cc2)cc1`, for which the Inhibition in test [1] came to 91%; in test [2], 44%; in test [3], 2%.

For `COc1ccc2ncc(F)c(CCN3CC[C@H](NC(=O)c4ccc5c(n4)NC(=O)CS5)[C@H](O)C3)c2n1.Cl`, the Inhibition in test [1] came to 88%; in test [2] it was 88%; in test [3], 20%.

Consider `CN(CC(=O)Nc1ccc(F)cc1)C(=O)c1ccc(-c2ccc(F)cc2)o1`, for which the Inhibition turned out to be 89% in test [1], 84% in test [2] and 3% in test [3].

Consider `Cc1c(C)c2c(c(C)c1O)CC[C@](C)(C(=O)N1CCC(CCN3CCC(c4c[nH]c5ccccc45)CC3)CC1)O2`, for which the Inhibition in test [1] came to 99%; in test [2] it was 74%; in test [3], 31%.

In the case of `CC(C)C[C@H](NC(=O)[C@H](Cc1ccccc1)N(C[C@H](Cc1ccccc1)NC(=O)OC(C)(C)C)C(=O)C(F)(F)F)C(=O)NC1CCN(Cc2ccccc2)CC1`, the Inhibition in test [1] was 92%; in test [2] it was 82%; in test [3], 13%.

With `COc1cc2c(cc1OC)CC(NCc1ccc(-c3ccc4nc[nH]c4c3)cc1)C2.O=C(O)C(F)(F)F`, the values for the Inhibition in test [1], in test [2] and in test [3] were 97%, 92% and 40%, respectively.

In the case of `CC(Cc1ccc(OCCN2CCN(c3cccc(Cl)c3)CC2)cc1)NCC(O)c1cccc(Cl)c1.Cl` (centres undefined), the Inhibition was found to be 93% in test [1], 91% in test [2] and 48% in test [3].

As for `C=CCN1C(=O)C(C(C)=O)=C(O)C1c1ccccc1` (centres undefined), the Inhibition in test [1] was found to be 93%; in test [2], 97%; in test [3] it was 41%.

Take `Cl.Oc1ccc2c(c1NCC1CCCCC1)CCCC2`: the results for the Inhibition in test [1], in test [2] and in test [3] were 99%, 99% and 11%, respectively.

`CCOC(=O)c1cnc2c(C(F)(F)F)cccc2c1Nc1ccc(O)cc1`: the Inhibition in test [1] is reported as 96%; in test [2], 67%; in test [3], 0%.

For `CN(CCc1ccccn1)Cc1ccc(-c2ccc(-c3nc4ccccc4[nH]3)s2)cc1`, the Inhibition in test [1] turned out to be 100%; in test [2], 48%; in test [3] it was 29%.

As for `O=C(Nc1ccc(N2CCNCC2)cc1)c1ccn2ncc(-c3cccc(Cl)c3)c2n1`, the Inhibition in test [1] came out at 96%; in test [2], 53%; in test [3], 79%.

For the compound `CS(=O)(=O)NCCCNCc1ccc(-c2ccc(-c3nc4cc(F)ccc4[nH]3)cc2)cc1.O=C(O)C(F)(F)F`, the values for the Inhibition in test [1], in test [2] and in test [3] were 100%, 97% and 17%, respectively.

With `COc1ccc(-n2ccnc2)cc1CNC1CCN(CC2Cn3c(=O)ccc4ccc(F)c2c43)CC1.O=C(O)C(F)(F)F` (centres undefined), the results for the Inhibition in test [1], in test [2] and in test [3] were 99%, 18% and 25%, respectively.

With `CCc1cccc(OCC2CCCN(c3ccc(C(=O)NC4CC4)cn3)C2)c1` (centres undefined), the Inhibition in test [1] came to 94%; in test [2], 73%; in test [3] it was 0%.

`COc1cc2nccc(Nc3ccc(NC(=O)c4ccc(C)cc4)c(O)c3)c2cc1OC.Cl`: the Inhibition in test [1] was 100%; in test [2], 77%; in test [3], 96%.

Turning to `NC(=O)C1CCN(Cc2ccc(-c3cccc(-c4nc5cc(F)ccc5[nH]4)c3)cc2)CC1.O=C(O)C(F)(F)F`, the figures for the Inhibition in test [1], in test [2] and in test [3] were 90%, 3% and 10%, respectively.

Take `Cc1cc(=NN=Cc2ccc(F)cc2)c2cc(F)ccc2[nH]1`: the values for the Inhibition in test [1], in test [2] and in test [3] were 100%, 61% and 6%, respectively.

As to `NC(=O)c1c(Cl)nc2ccccc2c1Cl`, the values for the Inhibition in test [1], in test [2] and in test [3] were 91%, 0% and 2%, respectively.

With `CCOc1cc(C)ccc1N1CCN(CCCCNC(=O)c2ccc(NC(=O)c3ccc(Cl)cc3)cc2)CC1.Cl`, the Inhibition in test [1] was 100%; in test [2], 46%; in test [3], 19%.

As for `O=C(/C=C/c1ccc(Cl)c(Cl)c1)NCCCCCN1CCC(CCCNC(=O)Nc2ccc(C(F)(F)F)cc2)CC1`, the Inhibition in test [1] is reported as 91%; in test [2], 19%; in test [3], 0%.

As for `COc1ccc2nccc([C@@H](O)CN3CCC(NCc4nc5c(cc4Cl)OCC(=O)N5)C(F)C3)c2c1.Cl` (some centres undefined), the Inhibition in test [1] was 84%; in test [2], 29%; in test [3] it was 4%.

Turning to `O=C(O)c1cccc2c(-c3ccncc3)cccc12`, the Inhibition is given as 97% in test [1], 1% in test [2] and 29% in test [3].

On to `Clc1cc(Nc2ncnc3sc(C#Cc4ncc[nH]4)cc23)ccc1OCc1ccccn1`, for which the Inhibition in test [1] was 100%; in test [2], 6%; in test [3], 10%.

As to `Cl.NCCCOc1cnc(-c2ccccc2)c2nc(-c3nonc3N)n(CCc3ccccc3)c12`, the results for the Inhibition in test [1], in test [2] and in test [3] were 93%, 86% and 56%, respectively.

Turning to `COc1cccc(Nc2nc(C)cc(NC3CCCC3)n2)c1`, the Inhibition in test [1] came out at 100%; in test [2] it was 79%; in test [3], 41%.

As for `N#Cc1cncc(-c2nc3c(N4CCN(c5cnccn5)CC4)cccc3n2CCNCc2ccccc2)c1.O=C(O)C(F)(F)F`, the Inhibition amounted to 99% in test [1], 31% in test [2] and 0% in test [3].

Take `CN(Cc1ccccc1)C1CCCN(c2cc(NC(=O)c3ccc(F)cc3)ccn2)C1.O=C(O)C(F)(F)F` (centres undefined): the Inhibition in test [1] amounted to 93%; in test [2], 95%; in test [3], 7%.
